# Screening results as filed in PubChem.
# Rows were chosen to be rich in hits. Some 7.3% of all compounds tested hit in one or more screens of this group.
# ELG1 genotoxic – induces genotoxicity in HEK293T cells with luciferase-tagged ELG1; HEK293T ELG1-luciferase reporter, luminescence, 16 h; AID 504466; 330,000 tested, 1.3% active; Potency, µM (titrated, usually from 46 µM), for inactives: at the top dose activity change, positive = activation, most hits filed as activators; also: % of control where 0% means no effect; nearly all actives have a fitted effect of over 60% in size
#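 Reporter readout depends on ELG1 protein level, which increases with genetic stress. After 16 hr compound exposure at 37 °C, luciferase activity was quantified using ONE-Glo.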
# SMN2 splice up – enhancers of SMN2 splice variant expression; HEK293 SMN2-luciferase splicing reporter, luminescence, 30-36 h; Potency, µM (titrated, usually from 46.1 µM), for the others: top-dose activity change, positive = activation, most hits filed as activators; 210,000 tested, 2.8% active; also: % of control where 0% means no effect; nearly all actives have a fitted effect of over 55% in size
#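 HEK293 cells carry an SMN2 […]–luciferase reporter in which exon 7 inclusion puts luciferase in frame. Cells were plated 10-12 h before compound addition, then incubated 30-36 h at 37C. ONE-Glo luminescence was read; sodium butyrate at 4.5 mM final served as control.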
# Rab9 promoter act – activators of Rab9 promoter | Huh7 Rab9 promoter-luciferase reporter, luminescence, 24 h | Potency, µM (titrated, usually from 9.22 µM), without a hit: at the highest dose activation, negative = inhibition, actives largely listed as activators | 320,000 tested, 2.8% active; also: % of control where 0% means no effect; nearly all actives have a fitted effect of over 60% in size
#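 Using Huh7 cells stably transfected with Rab9 promoter–luciferase, compounds were incubated 24 h at 37 °C, 5% CO2; luciferase luminescence was read 10 min after reagent addition.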
# NPC1 prom act – activates the NPC1 promoter; 320,000 tested, 2.4% active; Huh7 NPC1 promoter luciferase reporter, 24 h; Potency, µM (titrated, usually from 9.22 µM), for inactives: top-dose activation, most hits filed as activators; also: % of control where 0% means no effect; nearly all actives have a fitted effect of over 60% in size
#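 Stably transfected Huh7 (NPC1 promoter→luciferase), 1500 cells/well in Opti-MEM + 10% FBS, 2 h settle, then compound 24 h at 37 °C. Luminescence after 10 min with Amplite reagent.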
# FLuc counter – firefly luciferase modulation, counter-screen for miR-21 project; Potency, µM (doses to about 57.5 µM), for the others: at the highest dose activity change, negative = inhibition, usual class: inhibitors; 360,000 tested, 6.9% active; P08659; purified FLuc, Km substrates, luminescence inhibition;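 also: plate controls were vehicle for no effect and reference inhibitor for full effect; nearly all actives have a fitted effect of over 55% in size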
# Target sequence (P08659 whole entry, looked up): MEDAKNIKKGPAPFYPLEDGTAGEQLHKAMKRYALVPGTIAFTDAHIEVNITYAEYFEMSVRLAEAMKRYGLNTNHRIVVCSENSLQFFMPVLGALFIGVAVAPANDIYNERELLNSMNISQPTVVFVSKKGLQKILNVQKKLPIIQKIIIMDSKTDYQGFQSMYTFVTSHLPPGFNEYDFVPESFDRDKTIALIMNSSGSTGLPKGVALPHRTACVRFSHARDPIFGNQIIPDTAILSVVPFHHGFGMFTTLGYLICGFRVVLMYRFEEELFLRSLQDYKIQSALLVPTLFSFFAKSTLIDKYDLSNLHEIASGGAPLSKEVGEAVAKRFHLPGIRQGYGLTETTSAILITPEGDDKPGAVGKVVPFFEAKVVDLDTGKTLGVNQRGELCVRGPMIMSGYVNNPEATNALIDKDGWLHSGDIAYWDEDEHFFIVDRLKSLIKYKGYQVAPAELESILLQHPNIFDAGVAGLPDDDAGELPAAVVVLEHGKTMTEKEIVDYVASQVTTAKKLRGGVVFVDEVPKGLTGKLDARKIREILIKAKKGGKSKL
#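 Biochemical qHTS of compounds, final roughly 60 µM downward over six points, against 10 nM purified firefly luciferase using Km concentrations of substrates (10 uM D-luciferin, 10 uM ATP) in Tris acetate pH 7.5 buffer; luminescence output.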
# KinaseGlo FLuc – blocks Kinase-Glo luciferase, a counter-screen artifact; Q27757; Kinase-Glo luciferase, ATP luminescence, 8 min; Potency, µM (highest dose often 38.3 µM), for the others: top-dose activity change, negative = inhibition, hits mostly inhibitors; 200,000 tested, 0.28% active; AID 1379; also: % is scaled to controls: 0 for no effect and ±100 for the full control effect; nearly all actives have a fitted effect of over 60% in size
#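 Compound is pinned into ATP-containing buffer (10 uM ATP, imidazole pH 7.2, 7 mM MgCl2). Kinase-Glo luciferase reagent is then added. Light output is recorded following an 8-min room-temperature incubation.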
# The depositor's hits bear a star; u = inconclusive; x = not tested or not shown; [ ] = another dose, or the depositor's remark. Calls follow the shape of the dose curve; as a rule, active = well fitted curve in the direction sought with a large enough effect; inconclusive = small, poorly fitted or top-dose-only effect, or another doubt; inactive = no such curve, though single readings can be large; an effect the other way counts as inactive or inconclusive. Potency is read from the fitted curve at half-maximal effect.
SMILES,ELG1 genotoxic,SMN2 splice up,Rab9 promoter act,NPC1 prom act,FLuc counter,KinaseGlo FLuc
CC(C)c1ccc(S(=O)(=O)c2cnc(SCC(=O)Nc3ccc4c(c3)OCCO4)[nH]c2=O)cc1,x,4%,x,x,11µM*,x
CC(=O)c1ccc(NC(=O)Cn2c3ncccc3c(=O)n2-c2ccc(C)cc2)cc1,x,-6%,x,x,-9%,x
Cc1ccc(NC(=O)C(=O)NCC(c2ccc3c(c2)OCO3)N2CCN(C)CC2)c(C)c1 (stereo unspecified),x,x,x,x,-1%,x
Cc1ccc(-c2cnc3ccccc3n2)cc1C,u,x,23%,u,0.54µM*,x
Cn1sc(NC(=O)c2cccc(Cl)c2)nc1=O,13%,17%,24%,u,19µM*,-4%
CCOc1ccc(-c2nc(CSCC(=O)N3CCN(c4cccc(OC)c4)CC3)c(C)o2)cc1,-9%,-97%,-8%,2%,24µM*,4%
COc1cccc(COC(=O)Nc2ccccc2F)c1,4.1µM*,x,2µM*,1.1µM*,11µM*,x
Cc1cc(C(=O)CN2C(=O)C3CC=CCC3C2=O)c(C)n1-c1ccccc1 (stereo unspecified),u,-58%,0.71µM*,0.56µM*,0.67µM*,-6%
CCc1cccc(C)c1NC(=O)CN1CCCN(Cc2ccccc2Cl)S1(=O)=O,x,x,x,x,-10%,x
O=C(CCN1C(=O)/C(=C/c2ccco2)SC1=S)Nc1ccc(O)cc1C(=O)O,0%,x,-2%,-1%,u,x
c1ccc(-c2nc(-c3ccccn3)no2)cc1,u,0.5µM*,u,0.11µM*,0.54µM*,3.2µM*
CCOc1ccc(-c2cccc(NC(=O)COc3ccccc3)c2)nn1,-1%,x,3%,-1%,15µM*,x
O=C(Nc1ccc(Br)cc1)c1cccn1-c1ncc(C(F)(F)F)cc1Cl,-1%,3%,2%,6%,0%,-3%
O=C(Nc1cccc(Cl)c1)c1cnc2sc(N3CCCC3)nn2c1=O,x,x,x,x,-1%,x
CC1(C)CC(=O)C2=C(C1)O[C@@]1(CCCCN3C(=O)c4ccccc4C3=O)Cc3cc(C#N)ccc3C2O1,x,x,-7%[1.84 µM],0%[1.84 µM],-1%[11.5 µM],x
COCC(C)n1c(C)cc(C(=O)COC(=O)c2cnc(Cl)c(Cl)c2)c1C (stereo unspecified),0%,x,x,x,x,x
Cc1ccc(/C=N/Nc2cn[nH]c(=O)n2)o1,3%,13%,12%,-2%,-16%,-5%
COc1ccc(NC(=O)c2sc(SC)nc2N)cc1,18µM*,13µM*,u,u,12µM*,-10%
CCOc1ccc(NC(=O)CC2C(=O)N(c3cccc(C)c3)C(=O)N2CCC2=CCCCC2)cc1 (stereo unspecified),x,15%,x,x,7%,x
CCC1CCc2sc(C(=O)NCc3ccccn3)cc2C1 (stereo unspecified),u,x,28%,u,15µM*,x
O=C(Nc1ccc(N2CCOCC2)cc1)c1cc2c(s1)CCCCC2,2%,-16%,-9%,-1%,19µM*,1%
CC(C)C(=O)Nc1cccc(C(=O)Nc2ccccc2C(=O)O)c1,-1%,-6%,16%,7%,7.6µM*,-3%
O=[N+]([O-])c1ccc(O)c(Nc2ncnc3ccccc23)c1,1%,x,14%,u,0.54µM*,-2%
COc1cc2ccccc2cc1C(=O)Nc1ccc(CN2CCOCC2)cc1,-11%,x,19%,19%,15µM*,x
CCCOc1ccc(Br)cc1-c1cc(-c2ccc(Cl)cc2)[nH]c1-c1ccncc1,x,-4%,x,x,x,1%
SMILES,ELG1 genotoxic,SMN2 splice up,Rab9 promoter act,NPC1 prom act,FLuc counter,KinaseGlo FLuc
COc1ccc(-c2csc(-n3ncc(-c4cccs4)c3N)n2)cc1,1%,-6%,6%,-6%,4.3µM*,-1%
O=C(c1cc(COc2ccc(F)cc2Cl)on1)N1CCCCCC1,u,x,2µM*,1.8µM*,6.7µM*,x
Cc1nc(NCc2ccccc2)c2nc(-c3ccccc3)n(CCN3CCOCC3)c2n1,x,-5%,x,x,x,-4%
C[C@H]1CCCC=CC2C[C@H](OC(=O)CN(C)C)C[C@@H]2[C@@H](O)/C=C\C(=O)O1 (stereo partly specified),x,-37%[9.22 µM],x,x,x,-3%[7.66 µM]
CC(C)(C)OC(=O)N1CCC(c2c(C(=O)NC3CCCCC3)cnn2-c2cccc(F)c2)CC1,x,x,x,x,0%,x
N#C/C(=C\c1c[nH]c2ccccc12)C(=O)NC1CCCC1,15%,x,18%,24%,15µM*,x
CCOc1ccc(-c2nnc(SCC(=O)Nc3cccc(C#N)c3)o2)cc1,x,x,x,x,19µM*,x
O=C(c1[nH]c2ccccc2c1Sc1ccc(Cl)cc1)N1CCCCC1,x,x,x,x,-6%,x
O=C1C2C(C(=O)N1/N=C/c1cccc([N+](=O)[O-])c1)C1C=CC2C12CC2 (stereo unspecified),u,16%,u,u,7.6µM*,-9%
CCOC(=O)c1ccc2nc(C)c(CC)c(Cl)c2c1,0%,x,-13%,8%,u,-3%
COc1ccc(CCNC(=O)c2cc3sccc3n2Cc2ccc(Cl)cc2)cc1OC,x,-43%,x,x,6%,x
COC(=O)c1cc2sc(C)cc2n1Cc1nc(-c2ccc(C)cc2)oc1C,x,-4%,x,x,-5%,x
COc1ccc(OC)c(CCNC(=O)c2c(C)nn(-c3ccc(F)cc3)c2-n2cccc2)c1,x,x,x,x,2%,x
CCn1c(SCC(=O)Nc2ccc(-c3nc4ccc(C)cc4s3)cc2)nnc1-c1ccccc1,u,0.56µM*,0.63µM*,u,u,0%
Cc1cnc(NC(=O)c2ccc3ncsc3c2)s1,u,x,0.71µM*,1.3µM*,3µM*,x
COc1cccc(C(=O)Nc2ccccc2C(=O)OCc2cc(=O)n3nc(C4CC4)sc3n2)c1,x,x,x,x,-1%,x
CC(=O)Nc1ccc(OC(=O)c2cccs2)cc1,-1%,28%,0%,1%,u,2%
COc1ccc(/C=N/NC(=O)c2cc(-c3cccnc3)nc3ccccc23)c(OC)c1,0%,-27%,-6%,1%,-14%,-3%
CCN=C1S/C(=C\c2cn(CC(=O)NCc3ccco3)c3ccccc23)C(=O)N1CC,u,x,-1%,0%,-1%,x
COc1ccc(-c2noc(-c3cc(-c4ccc(F)cc4)n[nH]3)n2)cc1,x,x,x,x,4%,x
N/C(=N\OC(=O)CCCOc1ccc(Cl)cc1Cl)c1ccccn1,2%,-3%,0%,-8%,-19%,0%
CCOC(=O)N1CCN(C(=O)CSc2nnc(-c3ccc(C)c(C)c3)o2)CC1,1%,-7%,5%,0%,u,1%
NCCc1nc2cccnc2n1-c1ccccc1,x,x,x,x,0%,x
